Compounds without any hit were thinned out: in the full panel of roughly 83,000, 20% have a hit.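 Cells were grown in 96-well plates and exposed to the test compound at a single concentration for 48 hours; results are reported as percent growth, with values below 10 considered active.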 Values without a mark were called inactive. The source made the active and inactive calls.

Some test systems named below: K-562 leukemia; MALME-3M melanoma; MDA-MB-231 breast; RXF 393 renal; SF-268 CNS; SF-295 CNS; SF-539 CNS; UACC-257 melanoma; M14 melanoma; HCT-15 colon; HT29 colon; SNB-75 CNS; SNB-19 CNS; U251 CNS; PC-3 prostate; SK-MEL-5 melanoma; UACC-62 melanoma; LOX IMVI melanoma; SK-MEL-28 melanoma; SK-MEL-2 melanoma.
What all share (test): NCI-60 one-dose screen, 48 h (100 = growth as untreated, 0 = no growth, -100 = all killed)
Common to all, as to settings: 10 µM

For the molecule `CCC(=O)N1C/C(=C/c2ccc(Cl)cc2)C(=O)/C(=C/c2ccc(Cl)cc2)C1`, the growth with K-562 leukemia is 1.74% (active); with MALME-3M melanoma it was -66.2% (active); in the assay with MDA-MB-231 breast it was -22% (active); in the assay with RXF 393 renal it was -94% (active); in the assay on SF-268 CNS, -30.4% (active); in the assay on SF-295 CNS it was -35.8% (active). Further, the growth with SF-539 CNS was -64.7% (active); in the assay on UACC-257 melanoma it was -40.3% (active); in the assay with M14 melanoma it was -61.9% (active); in the assay on HCT-15 colon, 0.422% (active); in the assay on HT29 colon it was -72.8% (active); in the assay with SNB-75 CNS it was 20%. Further, the growth in the assay with SNB-19 CNS was -19.3% (active); in the assay with U251 CNS, -80.1% (active); in the assay with PC-3 prostate, -44.1% (active); in the assay with SK-MEL-5 melanoma, -64.1% (active); with UACC-62 melanoma, -74.8% (active); with LOX IMVI melanoma it was -85.7% (active). The values for the growth with SK-MEL-28 melanoma and in the assay on SK-MEL-2 melanoma were -74.2% (active) and -21.5% (active), respectively.
For the molecule `O=C1/C(=C/c2ccc([N+](=O)[O-])s2)Oc2ccccc21`, the growth was -14.5% (active) in the assay with K-562 leukemia; -60.9% (active) in the assay on MALME-3M melanoma; -70.3% (active) with MDA-MB-231 breast; -81.1% (active) in the assay on RXF 393 renal; -54.2% (active) in the assay with SF-268 CNS; -37.4% (active) in the assay on SF-295 CNS. The growth in the assay with SF-539 CNS is -77% (active); in the assay with UACC-257 melanoma it was -54.6% (active); in the assay on M14 melanoma, -40.9% (active); with HCT-15 colon it was -15.5% (active); with HT29 colon, -15% (active); with SNB-75 CNS, -7.58% (active). In addition, the growth in the assay on SNB-19 CNS was -0.508% (active); in the assay with U251 CNS, -76.5% (active); in the assay with PC-3 prostate, -23.2% (active); with SK-MEL-5 melanoma, -64.8% (active); with UACC-62 melanoma, -80.4% (active); in the assay on LOX IMVI melanoma it was -70.4% (active). In addition, the growth is -35.9% (active) in the assay on SK-MEL-28 melanoma and -48.9% (active) in the assay with SK-MEL-2 melanoma.
In the case of `c1ccc(CNc2ncnc3scc(-c4cccs4)c23)nc1`, the growth is 42.7% in the assay with K-562 leukemia; 89.5% with MALME-3M melanoma; 59.9% in the assay on MDA-MB-231 breast; 73.6% in the assay on RXF 393 renal; 79.7% in the assay with SF-268 CNS; 41.2% in the assay with SF-295 CNS. In addition, the growth with SF-539 CNS is 72.7%; in the assay on UACC-257 melanoma it was 46.1%; in the assay with M14 melanoma it was 70.7%; in the assay on HCT-15 colon, 76%; in the assay with HT29 colon it was 91.2%; in the assay on SNB-75 CNS, 64.6%. Besides, the growth in the assay with SNB-19 CNS is 67.2%; in the assay on U251 CNS it was 75.7%; with PC-3 prostate, 58.6%; in the assay on SK-MEL-5 melanoma it was 14.8%; in the assay with UACC-62 melanoma it was 56%; with LOX IMVI melanoma it was 74.2%. In addition, the growth with SK-MEL-28 melanoma is 96.7%; in the assay on SK-MEL-2 melanoma, 72.2%.
`COc1cc(NC(=O)c2sc3nc4c(cc3c2N)C(O)CCC4)cc(OC)c1` (stereo not given): the growth is 27.9% in the assay on K-562 leukemia; 77.6% with MALME-3M melanoma; 88.9% in the assay on MDA-MB-231 breast; 90.4% with RXF 393 renal; 103% in the assay with SF-268 CNS; 87.5% with SF-295 CNS. In addition, the growth in the assay with SF-539 CNS is 87.7%; in the assay on UACC-257 melanoma it was 89.2%; in the assay with M14 melanoma, 75.4%; in the assay with HCT-15 colon, 60.1%; in the assay with HT29 colon, 67%; with SNB-75 CNS, 82.1%. Also, the growth in the assay with SNB-19 CNS is 93.6%; in the assay with U251 CNS, 78.6%; in the assay with PC-3 prostate, 99.5%; with SK-MEL-5 melanoma, 88.4%; in the assay with UACC-62 melanoma it was 73%; with LOX IMVI melanoma, 93.3%. The growth in the assay on SK-MEL-28 melanoma was 85.1%; in the assay on SK-MEL-2 melanoma it was 61.6%.
For the molecule `CCCC#CCN(CC)CC`, the growth in the assay with K-562 leukemia is 103%; with MALME-3M melanoma it was 111%; in the assay with MDA-MB-231 breast, 109%; in the assay with RXF 393 renal it was 112%; in the assay on SF-268 CNS it was 111%; in the assay on SF-295 CNS it was 80.2%. Besides, the growth with SF-539 CNS is 99.6%; in the assay with UACC-257 melanoma it was 93.6%; in the assay on M14 melanoma, 108%; with HCT-15 colon, 99.6%; in the assay on HT29 colon, 104%; with SNB-75 CNS, 97.1%. Further, the growth in the assay with SNB-19 CNS was 100%; in the assay on U251 CNS it was 91.2%; in the assay on PC-3 prostate, 86%; in the assay with SK-MEL-5 melanoma, 104%; with UACC-62 melanoma it was 99.1%; with LOX IMVI melanoma, 102%. In addition, the growth in the assay on SK-MEL-28 melanoma is 108%; in the assay on SK-MEL-2 melanoma, 114%.
With `CC[C@H](C)C(=O)O[C@H]1CCC=C2C=C[C@H](C)C(CCC3C[C@@H](O)CC(=O)O3)[C@H]21` (stereo not given in full), the growth was 71.5% in the assay with K-562 leukemia; 89.1% in the assay on MALME-3M melanoma; 2.32% (active) in the assay with MDA-MB-231 breast; 70.2% in the assay with RXF 393 renal; 33.8% in the assay on SF-268 CNS; 8.14% (active) in the assay on SF-295 CNS. The growth was 85.8% with SF-539 CNS; 75.2% in the assay on UACC-257 melanoma; 61.7% with M14 melanoma; 55.8% in the assay with HCT-15 colon; 92.3% with HT29 colon; 32.2% in the assay on SNB-75 CNS. For the same molecule, the growth is 56.2% in the assay with SNB-19 CNS; 16.8% in the assay on U251 CNS; 31.1% with PC-3 prostate; 60% with SK-MEL-5 melanoma; 29.6% with UACC-62 melanoma; 11.6% in the assay on LOX IMVI melanoma. Moreover, the growth was 78.4% in the assay with SK-MEL-28 melanoma and 19.5% in the assay on SK-MEL-2 melanoma.
With `CC(C)(C)c1ccc(N2CSC(=S)N(c3ccc(C(C)(C)C)cc3)C2)cc1`, the growth in the assay with K-562 leukemia was 90.1%; in the assay on MALME-3M melanoma it was 85.8%; with MDA-MB-231 breast, 97.4%; with RXF 393 renal, 144%; with SF-268 CNS, 109%; with SF-295 CNS, 99.9%. Also, the growth was 97.9% in the assay on SF-539 CNS; -6.73% (active) in the assay on UACC-257 melanoma; 95.9% in the assay with M14 melanoma; 94.7% in the assay with HCT-15 colon; 105% in the assay on HT29 colon; 76.1% in the assay with SNB-75 CNS. Besides, the growth was 95.4% in the assay on SNB-19 CNS; 100% in the assay on U251 CNS; 73.8% with PC-3 prostate; 96.3% with SK-MEL-5 melanoma; 94.9% in the assay on UACC-62 melanoma; 101% in the assay with LOX IMVI melanoma. Further, the figures for the growth with SK-MEL-28 melanoma and in the assay with SK-MEL-2 melanoma were 105% and 101%, respectively.
With `CCCCCCNC(=O)Oc1ccc(/C(=C(/CC)Cc2ccccc2)c2ccc(OCCN3CCCCC3)cc2)cc1`, the growth in the assay on K-562 leukemia was 24%; in the assay on MALME-3M melanoma, 93.1%; in the assay on MDA-MB-231 breast, 83.6%; in the assay on RXF 393 renal it was 73.8%; in the assay with SF-268 CNS, 80.9%; in the assay with SF-295 CNS, 114%. Besides, the growth with SF-539 CNS is 91.9%; in the assay on UACC-257 melanoma, 86.1%; in the assay on M14 melanoma, 94.7%; with HCT-15 colon, 39%; in the assay with HT29 colon, 20.3%; in the assay on SNB-75 CNS, 80.2%. Moreover, the growth in the assay with SNB-19 CNS is 85.9%; with U251 CNS it was 69.3%; in the assay on PC-3 prostate, 73.2%; in the assay on SK-MEL-5 melanoma, 84.5%; with UACC-62 melanoma, 99.5%; in the assay on LOX IMVI melanoma, 96.8%. Further, the values for the growth in the assay with SK-MEL-28 melanoma and in the assay on SK-MEL-2 melanoma were 96.4% and 91.3%, respectively.
